High-throughput results deposited in PubChem BioAssay by National Center for Advancing Translational Sciences (NCATS).
The sample as a whole holds a higher share of hits than the screen did.
TDP1 cell CPT: DT40-hTDP1 cell growth loss with CPT. Potency, µM (highest dose often 46.2 µM), inactives show at the top dose activity change, negative = growth inhibition, usual class: inhibitors. 420,000 compounds, 12% hits. AID 686979. chicken DT40 Tdp1-/-;hTDP1 cells + 20 nM CPT, ATP luminescence, 48 h; note: potency is the fitted concentration of half-maximal effect; nearly all actives have a fitted effect of over 55% in size
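Chicken DT40 Tdp1-/- cells stably complemented with human TDP1 were seeded at 400 cells/well in medium containing 20 nM camptothecin, exposed to pin-transferred compounds, and grown at 37 °C for at least 48 hr. Viability was read as ATP luminescence.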
HT1080 IDH1KD tx: toxicity to HT-1080 IDH1 knockdown cells (counter line); Potency, µM (series often up to 46.1 µM), for inactives: at the top dose activity, negative = toxicity, actives largely listed as cytotoxic; HT-1080 IDH1 knockdown viability, ATP luminescence, 48 h; 360,000 compounds, 2% hits;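 note: potency is the fitted concentration of half-maximal effect; 0% = DMSO wells and -100% = cell-free medium wells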
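IDH1KD HT-1080 cells, 750/well, RPMI + 5% FBS; compound pinned after 2 h settling; 48 h, 37 °C; CellTiter-Glo luminescence; % activity normalised to DMSO and no-cell wells; curves fitted, classed by r2 and efficacy.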
IL1B secr inh: inflammasome signaling inhibition, IL-1 beta readout | 360,000 compounds, 4.7% hits | THP-1 LPS/ATP IL-1B secretion, AlphaLISA, 16 h; active compounds read low | activity change, % at 57.5 µM; in the data active = activity change below about -50%; inconclusive = mostly about -30% to -49%
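THP-1 cells pretreated 1 hr with compounds (up to 57.5 uM final), then stimulated with LPS (250 ng/mL final) plus ATP (1.25 mM final); secreted IL-1B measured by AlphaLISA after 16 hr, decreased signal indicating inhibition.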
DT40 TDP1 no CPT: qHTS for Inhibitors of human tyrosyl-DNA phosphodiesterase 1 (TDP1): qHTS in cells in absence of CPT | 420,000 compounds, 15% hits | Potency, µM (top dose mostly 46.2 µM), for inactives: at the highest dose activity change, negative = growth inhibition, most hits filed as inhibitors | DT40 Tdp1-/- hTDP1 cells, no CPT, ATP luminescence, 48 h | AID 686978, 2013; note: potency is the fitted concentration of half-maximal effect; nearly all actives have a fitted effect of over 55% in size
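Growth kinetics read by CellTiter-Glo luminescence after ≥48 hr at 37 °C. Cells: DT40 Tdp1-/- stably carrying human TDP1, 400 per well, compound exposure in the absence of CPT (DMSO vehicle).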
HT1080NT lethal: kills 2HG-producing HT-1080-NT fibrosarcoma cells; HT-1080-NT fibrosarcoma viability, CellTiter-Glo ATP luminescence, 48 h; 360,000 compounds, 1.6% hits; Potency, µM (series often up to 46.1 µM), without a hit: top-dose activity, negative = less viability, hits mostly cytotoxic;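 note: NT is the 2HG producing partner of a matched IDH1 knockdown line; potency is the fitted concentration of half-maximal effect; 0% = DMSO-treated cells and -100% = media-only wells without cells; nearly all actives have a fitted effect of over 55% in size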
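Viability by CellTiter-Glo luminescence after 48 h compound exposure at 37C of HT-1080-NT cells (750/well, RPMI, 5% FBS). % activity scaled between DMSO wells and medium-only wells, then curve-fitted and categorized by curve class.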
ALOX12 inh: ALOX12 (human) lipoxygenase inhibition. purified 12hLO, xylenol orange hydroperoxide absorbance. Potency, µM (series often up to 108 µM), inactives show at the top dose activity change, negative = inhibition, usual class: inhibitors. 580,000 compounds, 1.1% hits; note: potency is the fitted concentration of half-maximal effect
Target sequence (P18054 whole entry, looked up): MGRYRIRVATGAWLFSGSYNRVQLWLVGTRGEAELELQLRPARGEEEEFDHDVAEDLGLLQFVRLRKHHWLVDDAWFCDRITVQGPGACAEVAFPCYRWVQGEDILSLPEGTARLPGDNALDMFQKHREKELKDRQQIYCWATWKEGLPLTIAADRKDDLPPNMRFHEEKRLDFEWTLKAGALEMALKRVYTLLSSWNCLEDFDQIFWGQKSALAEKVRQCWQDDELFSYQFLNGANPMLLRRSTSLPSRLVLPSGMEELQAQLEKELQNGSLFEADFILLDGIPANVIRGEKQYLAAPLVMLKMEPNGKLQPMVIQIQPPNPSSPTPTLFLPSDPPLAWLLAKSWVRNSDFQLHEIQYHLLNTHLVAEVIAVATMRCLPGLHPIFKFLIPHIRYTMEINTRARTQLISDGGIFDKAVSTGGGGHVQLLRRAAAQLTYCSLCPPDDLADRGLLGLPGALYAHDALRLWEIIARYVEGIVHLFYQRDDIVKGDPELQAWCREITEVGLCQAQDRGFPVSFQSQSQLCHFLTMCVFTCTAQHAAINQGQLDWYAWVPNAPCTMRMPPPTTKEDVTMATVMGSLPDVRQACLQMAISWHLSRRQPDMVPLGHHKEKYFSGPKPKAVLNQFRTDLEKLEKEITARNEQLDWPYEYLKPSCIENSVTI
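Purified human 12hLO (150 nM final) in 25 mM Hepes, 0.01% Triton X-100, pH 7.0 was preincubated 15 min at room temperature with compound. Then 40 uM arachidonic acid was added, 30 min. Hydroperoxide was read by Fe-XO absorbance ratio 573/405 nm.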
* = called active by the depositor; i = inactive; ? = inconclusive; nt = no result given; [ ] = another dose, or the depositor's remark. Unless noted, calls come from the whole dose curve; as a rule, active = well fitted curve in the direction sought with a large enough effect; inconclusive = small, poorly fitted or top-dose-only effect, or another doubt; inactive = no such curve, though single readings can be large; an effect the other way counts as inactive or inconclusive. Unless noted, % is set by controls: 0 for no effect and ±100 for the full control effect.

SMILES	TDP1 cell CPT	HT1080 IDH1KD tx	IL1B secr inh	DT40 TDP1 no CPT	HT1080NT lethal	ALOX12 inh
CCOC(=O)C1(CCOc2ccccc2)CCN(Cc2ccccc2O)CC1	?	-8%	6	?	-16%	?
CC(C)CC(=O)NC(C)C1CC2CCC1C2 (stereo not drawn)	nt	nt	nt	nt	nt	-14%
Cn1cc(C(=O)NC2CC(c3cc(N4CCOCC4)ncn3)C2)cn1 (stereo not drawn)	nt	nt	nt	nt	nt	23%
CC(NC(=O)/C(=C\c1ccc(F)cc1)NC(=O)c1ccco1)C(=O)O (stereo not drawn)	nt	nt	nt	nt	nt	-5%
O=C(CN1CCN(Cc2ccc3c(c2)OCO3)CC1)Nc1cc(S(=O)(=O)N2CCCC2)ccc1Cl	?	10%	-3	16µM*	3%	0%
CC(=O)Cn1ncc(N2CCCCC2)c(Cl)c1=O	-9%	-3%	-2	-9%	0%	-1%
CCc1ccccc1NC(=O)CNC(=O)c1cc(C2CC2)nc2c1cnn2C(C)C	?	0%	-15	?	12%	6%
CC1CCN(C(=O)C2CCCN(c3ncnc4c3nc3n4CCCCC3)C2)CC1 (stereo not drawn)	?	6%	14	?	-1%	2%
COc1ccc(CN2C(=O)C(C)Nc3ncnc(N4CCN(c5ccccn5)CC4)c32)cc1 (stereo not drawn)	?	-12%	-20	23µM*	?	-8%
CCOC(=O)C1=C(C2=CCCCC2)c2ccc(OC)cc2N(S(=O)(=O)C(F)(F)F)C1C(=O)OCC (stereo not drawn)	5.8µM*	-6%	?	2.3µM*	-12%	nt
CCOc1ccccc1-c1nc(-c2cc3ccccc3nc2OC)no1	16µM*	-16%	-5	23µM*	-5%	-15%
CCOCCCNCc1ccc(OC)cc1	-27%	21%	-16	-9%	8%	?
COc1ccc(F)cc1S(=O)(=O)NC1CCCC1	?	-27%	-4	-9%	?	nt
O=c1oc2ccccc2cc1-c1csc(NN=C2CCCCC2)n1	?	-18%	-12	18µM*	?	3%
CC(C)N1CCc2c(sc(NC(=O)c3ccc(S(=O)(=O)N4CCc5ccccc54)cc3)c2C(N)=O)C1	23µM*	21µM*	19	?	?	nt
Cn1ccnc1-c1ccc(N2CCC(CO)(CCOc3ccccc3)CC2)nn1	nt	nt	nt	nt	nt	40%
CCOC(=O)C(C)Sc1nnc2c3ccccc3n(C)c2n1 (stereo not drawn)	4%	2%	56	6%	10%	-2%
CC1CCN(c2ccc(NC(=O)c3ccccc3SC3CCS(=O)(=O)C3)cc2)CC1 (stereo not drawn)	nt	nt	nt	nt	nt	6.3µM*
COc1ccc(C2C(C(=O)NCCN3CCOCC3)c3ccccc3C(=O)N2C2CCCCC2)cc1 (stereo not drawn)	7.3µM*	-2%	32	5.2µM*	-10%	21%
Cc1c(C(=O)OC(C)C)sc(NC(=O)C2c3ccccc3Oc3ccccc32)c1C(=O)OC(C)C	23µM*	nt	nt	23µM*	nt	-20%
COc1ccc(-n2nc3c(N4CCC(C(=O)NCCc5ccco5)CC4)nnc(C)c3c2C)cc1	?	?	-51*	?	?	-26%
NC(=O)C1CCCc2c1[nH]c1ccc(Cl)cc21 (stereo not drawn)	nt	nt	nt	nt	nt	-20%[57.4 µM]
CCc1nc2c(OCc3cc(Cl)cc(Cl)c3)cccn2c1N(C)C(=O)c1ccc(C)cc1	16µM*	?	-57*	?	?	?
Cc1cc(C)cc(NC(=O)c2sc3nc4n(c(=O)c3c2C)N=C(c2ccc(F)cc2)CS4)c1	-17%	nt	nt	-26%	nt	-18%
COC(CNC(=O)c1cc(Nc2cc(C)cc(C)c2)nc2ccccc12)OC	nt	nt	nt	nt	nt	2%
Cc1ccc(Nc2c(-c3ccc(C)o3)nc3ccccn23)cc1	?	-16%	nt	13µM*	-13%	nt
CCOc1ccc(C(=O)Nc2ccc3c(c2)OCCO3)cc1OC	?	?	-9	-8%	?	-11%
O=C(NCCc1ccc(Cl)cc1)c1ccc2c(c1)N(Cc1ccc(F)cc1Cl)C(=O)CS2	?	nt	nt	6.5µM*	nt	-18%
